These compounds were tested on T1, MST1. Details: concentration: 1 μM, replicates: in singlicate; n = 1.
T1 construct: gene STK4
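Note: KINOMEscan kinase panel screen.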

Structure (SMILES)	%Inh
Cc1c(Cn2ccn3c(=O)cc(N4CCOCC4)nc23)cccc1C(F)(F)F [GSK2289044]	1%
Cc1cccc(-c2nc(Nc3ccc4[nH]ncc4c3)c3ccccc3n2)n1 [GW857175]	0%
COc1cc2nccc(Nc3ccc(NC(=O)c4ccc(C)cc4)c(O)c3)c2cc1OC.Cl [GW440132]	1%
Cn1ccc2ncnc(Oc3cccc(C(=O)Nc4ccccc4)c3)c21	0%
Cc1csc(-c2nc(Nc3ccncc3)c3ccccc3n2)n1 [GW869640]	18%
Clc1cc(Cl)cc(Nc2ccnc(Nc3cc(Cl)cc(Cl)c3)n2)c1 [GSK175726]	0%
Cl.c1ccc(-c2n[nH]cc2-c2ccnc(-c3ccc(CN4CCOCC4)cc3)c2)nc1 [GW776245]	21%
O=C(O)COc1ncnc2cc(-c3ccc4[nH]ncc4c3)sc12	73%
CC(C)(C)c1ccc(C(=O)Nc2cn3cc(-c4cccnc4)ccc3n2)cc1	33%
COc1ccc(C2=C(Nc3cccc(C(=O)O)c3)C(=O)NC2=O)cc1 [SB-390765]	0%
Cc1cccc(-c2nc(Nc3cccc(C(N)=O)c3)c3ccccc3n2)n1 [GW876019]	31%
O=C(Nc1n[nH]c2cc(-c3cccc(F)c3F)ccc12)C1CC1 [SB-733894]	0%
CC(C)(C)c1ccc(C(=O)Nc2cn3cc(Cl)ccc3n2)cc1	0%
CC1=C(C(=O)Nc2cc3cn[nH]c3cc2F)C(c2ccc(C(F)(F)F)cc2)CC(=O)N1 (centres unmarked) [GSK429286]	0%
Fc1cc(Cl)ccc1Nc1ccnc2cc(-c3ccc(CN4CCCCC4)o3)ccc12 [GW560116]	0%
O=C(Nc1n[nH]c2nc(-c3nccs3)c(Br)cc12)C1CCCC1 [SB-742609]	3%
COc1cccc(NC(=O)NC2CCN(c3ccnc(Nc4ccc(F)cc4)n3)C2)c1 (centres unmarked) [GSK1379721]	0%
Cc1cc(NCC(c2ccccc2)c2ccccc2)nc(NCc2ccc(C(F)(F)F)cc2)n1 [GW497681]	0%

Structure (SMILES)	%Inh
COC(=O)c1c(-c2ccccc2)c2cc(OC)ccc2c(=O)n1Cc1ccccc1	15%
Cn1cncc1-c1ccc2ncnc(Nc3ccc(OCc4ccccc4)cc3)c2c1 [GW320571]	14%
Cc1ccc(NC(=O)Nc2cc(C(C)(C)C)nn2-c2ccccc2)cc1 [GSK1014915]	52%
O=C(Nc1n[nH]c2nc(-c3nccs3)c(Br)cc12)C1CC1 [SB-742251]	3%
O=C1NC(=O)C(N2CCc3ccccc32)=C1c1ccccc1Cl [SB-373598]	87%
Cl.Oc1ccc(-c2nc(-c3ccccc3)[nH]c2-c2ccncc2)cc1 [SB-428218]	10%
Fc1cccc(COc2nnc(-c3ccc4c(c3)CCO4)o2)c1	0%
CS(=O)(=O)c1ccc(-c2c(-c3ncn[nH]3)sc(N3CCOCC3)c2C#N)cc1	24%
Cc1ccc(NC(=O)Nc2cccc(Cl)c2)cc1-c1ccc(C(=O)Nc2ccncc2)cc1 [GSK1398468]	1%
Cc1cccc(-c2nc(Nc3ccncc3)c3ccccc3n2)n1 [GW855857]	0%
Cc1cccc(-c2nc(-c3ccc(S(C)(=O)=O)cc3)sc2-c2ccnc(NCCc3ccccc3)c2)c1	0%
Cc1nnc(-c2ccc3occ(-c4ccc(S(C)=O)cc4)c3c2)[nH]1 (centres unmarked)	0%
COc1ccc2nc(-c3cccc(C)n3)nc(Nc3ccncc3)c2c1 [GSK204919]	11%
O=c1cc(N2CCOCC2)nc2n(Cc3cccc(Cl)c3Cl)ccn12 [GSK2286295]	0%
COc1ccc(CNC(=O)NC2CCN(c3ccnc(Nc4cc(OC)c(OC)c(OC)c4)n3)C2)cc1 (centres unmarked) [GSK1379748]	0%
Cn1ccc2ncnc(Oc3ccc(NC(=O)Nc4ccccc4)cc3)c21	0%
CCn1c(-c2ccccn2)nc2cnccc21 [SB-736398]	29%

— PMC5540273 (PLoS ONE, 2017)
